We go through 9 molecules from paper PMC5540273 (PLoS ONE, 2017).

What all share (conditions): concentration: 1 μM, replicates: in singlicate; n = 1
Assay [1] has as its system STK36.
Assay [2] relates to STK39.
Assay [3] has as its system SYK.
For assay [4], the system named is SgK110.
The test system of assay [5] is T1, TAK1.
T1 construct: gene MAP3K7

In assay [6] the test system is TAOK1.
Assay [7] has as its system TAOK2.
Assay [8] has as its system TAOK3.
The test system of assay [9] is TBK1.
The subject of assay [10] is TEC.
For assay [11], the system named is TESK1.
The test system of assay [12] is TGFBR1.
The test system of assay [13] is TGFBR2.
The subject of assay [14] is TIE1.
The test system of assay [15] is T2, TIE2.
T2 construct: gene TEK

Assay [16] concerns TLK1.
In assay [17] the test system is TLK2.
Assay [18] concerns TNIK.
Assay [19] has as its system TNK1.
The subject of assay [20] is TNK2.
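Note: KINOMEscan kinase panel screen.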

Turning to `Cl.O=C(Nc1ccc(Oc2ccc3[nH]c(NC(=O)c4ccco4)nc3c2)cc1)Nc1cc(C(F)(F)F)ccc1F` [GW683134], the “%Inh” value in assay [1] is reported as 0%; in assay [2], 12%; in assay [3], 31%; in assay [4], 0%; in [5], 89%; in assay [6], 0%. The “%Inh” value in [7] worked out at 0%; in assay [8], 0%; in [9], 0%; in assay [10], 13%; in assay [11] it was 36%; in assay [12] it was 0%. For the same molecule, the “%Inh” value in [13] is 0%; in assay [14], 100%; in assay [15], 99.8%; in assay [16] it was 0%; in assay [17], 3%; in [18] it was 0%. In addition, the “%Inh” value in assay [19] is 56%; in assay [20], 8%.

As to `COC(=O)Nc1nc2ccc(Oc3ccc(CC(=O)Nc4cc(C(F)(F)F)ccc4F)cc3)cc2[nH]1` [GW680903], the “%Inh” value was 7% in assay [1]; 0% in assay [2]; 0% in assay [3]; 0% in assay [4]; 0% in assay [5]; 0% in assay [6]. Further, the “%Inh” value in assay [7] worked out at 0%; in assay [8] it was 0%; in assay [9], 4%; in assay [10] it was 0%; in [11], 17%; in [12], 17%. Also, the “%Inh” value in [13] is on record as 0%; in [14] it was 94%; in [15] it was 36%; in assay [16], 14%; in assay [17], 0%; in assay [18], 0%. The “%Inh” value in [19] is reported as 0%; in assay [20], 17%.

Regarding `CN(c1ccc2c(c1)nc(NCc1ccccc1)n2C)c1ccnc(Nc2ccc(CS(C)(=O)=O)cc2)n1.Cl` [GW811603], the “%Inh” value in [1] was 0%; in assay [2], 7%; in [3], 69%; in [4], 0%; in assay [5], 46%; in assay [6], 0%. The “%Inh” value in assay [7] was 0%; in [8], 0%; in [9], 4%; in assay [10], 0%; in assay [11], 0%; in [12], 30%. Also, the “%Inh” value in assay [13] worked out at 5%; in [14] it was 88%; in [15], 82%; in [16] it was 0%; in assay [17], 0%; in [18], 24%. Further, the “%Inh” value in [19] was determined as 25%; in [20], 0%.

Turning to `Nc1ncnc2scc(-c3ccc(NC(=O)Cc4cc(F)ccc4F)cc3)c12.O=C(O)C(F)(F)F` [SB-731254-M], the “%Inh” value in assay [1] amounted to 0%; in assay [2], 8%; in assay [3], 0%; in [4], 11%; in assay [5] it was 22%; in assay [6], 11%. Moreover, the “%Inh” value was found to be 3% in assay [7]; 0% in assay [8]; 30% in [9]; 1% in assay [10]; 51% in [11]; 4% in [12]. For the same molecule, the “%Inh” value in [13] is recorded as 20%; in [14], 98.7%; in [15], 77%; in assay [16] it was 11%; in assay [17] it was 1%; in [18] it was 27%. The results for the “%Inh” value in assay [19] and in assay [20] were 44% and 2%, respectively.

For the molecule `Cn1cc(-c2ccc3c(c2)CCN3C(=O)Cc2cc(F)cc(C(F)(F)F)c2)c2c(N)ncnc21` [GSK2635225], the “%Inh” value in assay [1] is listed as 19%; in assay [2], 0%; in [3], 27%; in assay [4], 0%; in [5], 39%; in assay [6], 0%. Further, the “%Inh” value in [7] worked out at 0%; in assay [8] it was 0%; in [9], 21%; in [10], 0%; in assay [11], 26%; in assay [12], 0%. In addition, the “%Inh” value stood at 0% in assay [13]; 87% in assay [14]; 52% in [15]; 17% in [16]; 5% in [17]; 20% in assay [18]. Moreover, the “%Inh” value in assay [19] was 10%; in assay [20] it was 2%.

For `CC(=O)Nc1cn2nc(Oc3cccc(NC(=O)c4cccc(C(F)(F)F)c4)c3)ccc2n1`, the “%Inh” value in [1] is 0%; in [2], 15%; in assay [3], 14%; in assay [4], 0%; in assay [5] it was 21%; in assay [6], 0%. Further, the “%Inh” value in [7] stood at 34%; in [8] it was 0%; in assay [9], 57%; in [10], 18%; in assay [11], 13%; in assay [12] it was 9%. Moreover, the “%Inh” value in assay [13] is 0%; in assay [14] it was 81%; in assay [15] it was 65%; in assay [16] it was 0%; in assay [17] it was 0%; in assay [18], 38%. The results for the “%Inh” value in assay [19] and in [20] were 68% and 0%, respectively.

For `CN(C)CCOc1ccc(-c2cc(-c3ccc(Cl)c(O)c3)c(-c3ccncc3)[nH]2)cc1.Cl.Cl` [SB-684387], the “%Inh” value in assay [1] is listed as 63%; in assay [2] it was 33%; in [3], 2%; in assay [4], 0%; in [5], 32%; in assay [6], 0%. The “%Inh” value in assay [7] amounted to 1%; in assay [8] it was 0%; in assay [9] it was 28%; in assay [10], 0%; in [11] it was 19%; in [12], 54%. The “%Inh” value in assay [13] amounted to 75%; in assay [14] it was 4%; in assay [15] it was 39%; in assay [16] it was 16%; in assay [17] it was 7%; in assay [18], 33%. Moreover, the entries for the “%Inh” value in assay [19] and in [20] were 28% and 15%, respectively.

For `Cc1ccc(NC(=O)c2ccc(Cl)c(Cl)c2)cc1-c1ccc(C(=O)Nc2ccncc2)cc1` [GSK1398460], the “%Inh” value in assay [1] was found to be 0%; in [2] it was 0%; in [3] it was 21%; in [4], 4%; in assay [5], 12%; in assay [6], 0%. Further, the “%Inh” value in [7] amounted to 0%; in assay [8], 0%; in assay [9], 23%; in assay [10], 15%; in [11], 29%; in assay [12], 0%. In addition, the “%Inh” value was 0% in [13]; 0% in [14]; 0% in assay [15]; 8% in assay [16]; 6% in assay [17]; 0% in [18]. Moreover, the “%Inh” value worked out at 29% in assay [19] and 19% in [20].

Regarding `COc1ccc(C2=C(Nc3cccc(O)c3)C(=O)NC2=O)cc1` [SB-390766], the “%Inh” value in assay [1] is 100%; in [2], 34%; in assay [3], 0%; in assay [4] it was 100%; in [5] it was 0%; in [6], 0%. Also, the “%Inh” value in [7] turned out to be 1%; in [8], 0%; in assay [9] it was 0%; in [10], 14%; in assay [11], 12%; in assay [12], 20%. In addition, the “%Inh” value in assay [13] is reported as 0%; in assay [14], 0%; in assay [15] it was 0%; in assay [16] it was 0%; in [17] it was 4%; in assay [18], 0%. Further, the “%Inh” value in assay [19] is 0%; in assay [20] it was 5%.
